Laboratory results as given in PubChem BioAssay (NCI).
About 83,000 compounds went through this panel and 20% of them were active in at least one assay; those are over-represented in the sample as a whole.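 Single-concentration screen, 48 h exposure, 96-well plates. Endpoint: percent growth. Below 10 = active.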 Calls of active or inactive are those of the source.

Legend:
Assay in all cases: NCI-60 one-dose screen, 48 h (100 = growth as untreated, 0 = no growth, -100 = all killed)
Conditions in all cases: 10 µM unless noted
SR leukemia = tested on: SR leukemia
RPMI-8226 leukemia = tested on: RPMI-8226 leukemia
OVCAR-8 ovarian = tested on: OVCAR-8 ovarian
OVCAR-5 ovarian = tested on: OVCAR-5 ovarian
OVCAR-4 ovarian = tested on: OVCAR-4 ovarian
SK-OV-3 ovarian = tested on: SK-OV-3 ovarian
IGROV1 ovarian = tested on: IGROV1 ovarian
OVCAR-3 ovarian = tested on: OVCAR-3 ovarian
HS 578T breast = tested on: HS 578T breast
NCI/ADR-RES ovarian = tested on: NCI/ADR-RES ovarian

Measured: growth

CC(C)c1ccc(NC(=O)Nc2ccc(NC(=O)c3ccccc3N)cc2)cc1
active: RPMI-8226 leukemia -0.137% | HS 578T breast -3.9%
inactive: SR leukemia 17.9% | OVCAR-8 ovarian 61.5% | OVCAR-5 ovarian 60.5% | OVCAR-4 ovarian 59.4% | SK-OV-3 ovarian 46.8% | IGROV1 ovarian 72.6% | OVCAR-3 ovarian 49% | NCI/ADR-RES ovarian 89.5%

Cc1nn(-c2ccccc2)c(N2CCCCC2)c1/C=N/NC(=O)Cn1c(=O)sc2ccccc21
inactive: SR leukemia 93.9% | RPMI-8226 leukemia 65% | OVCAR-8 ovarian 81.1% | OVCAR-5 ovarian 82.9% | OVCAR-4 ovarian 79.3% | SK-OV-3 ovarian 89% | IGROV1 ovarian 67.2% | OVCAR-3 ovarian 81.9% | HS 578T breast 78.7% | NCI/ADR-RES ovarian 74.9%

CCOC(=O)c1c(C)nn(CC(O)c2ccccc2)c1NC(=O)Nc1cccc(F)c1 (stereo not given)
inactive: SR leukemia 93% | RPMI-8226 leukemia 80.8% | OVCAR-8 ovarian 93.1% | OVCAR-5 ovarian 84.8% | OVCAR-4 ovarian 83.6% | SK-OV-3 ovarian 85.2% | IGROV1 ovarian 90% | OVCAR-3 ovarian 95.6% | HS 578T breast 71.4% | NCI/ADR-RES ovarian 90.9%

Fc1ccc(COc2ccc(Nc3ncnc4sc5c(c34)CCCC5)cc2)cc1
inactive: SR leukemia 95.8% | RPMI-8226 leukemia 79.4% | OVCAR-8 ovarian 101% | OVCAR-5 ovarian 112% | OVCAR-4 ovarian 110% | SK-OV-3 ovarian 92.6% | IGROV1 ovarian 95.3% | OVCAR-3 ovarian 93.2% | HS 578T breast 98.8% | NCI/ADR-RES ovarian 95.9%

Cc1cccc(N2CCN(C(=S)c3ccc4c(c3)OCO4)CC2)c1
inactive: SR leukemia 16.9% | RPMI-8226 leukemia 20% | OVCAR-8 ovarian 27.6% | OVCAR-5 ovarian 50.3% | OVCAR-4 ovarian 66.6% | SK-OV-3 ovarian 19.2% | IGROV1 ovarian 31.3%
active: OVCAR-3 ovarian -33.9% | HS 578T breast -27.7% | NCI/ADR-RES ovarian -18.6%

CCCCC(=O)Nc1ncc(Cc2ccccc2Cl)s1
inactive: SR leukemia 25.8% | RPMI-8226 leukemia 49.2% | OVCAR-8 ovarian 49% | OVCAR-5 ovarian 59% | OVCAR-4 ovarian 68.1% | SK-OV-3 ovarian 63.3% | IGROV1 ovarian 45.4% | OVCAR-3 ovarian 30.1% | HS 578T breast 31.3% | NCI/ADR-RES ovarian 23.7%

O=C(Nc1ccccc1)c1sc(-c2ccccc2)cc1O
inactive: SR leukemia 70.4% | RPMI-8226 leukemia 74.4% | OVCAR-8 ovarian 119% | OVCAR-5 ovarian 94.2% | OVCAR-4 ovarian 90.9% | SK-OV-3 ovarian 106% | IGROV1 ovarian 92.5% | OVCAR-3 ovarian 84.1% | HS 578T breast 92% | NCI/ADR-RES ovarian 93.4%

S=c1ssnc1-c1cccs1
active: IGROV1 ovarian -4.8%
inactive: SR leukemia 98.6% | RPMI-8226 leukemia 97.3% | OVCAR-8 ovarian 113% | OVCAR-5 ovarian 115% | OVCAR-4 ovarian 99.8% | SK-OV-3 ovarian 98.4% | OVCAR-3 ovarian 78.9% | HS 578T breast 46.6% | NCI/ADR-RES ovarian 97.2%

CCN(CC)CCCNCc1cc(-c2ccccc2)nc2cc(Cl)ccc12
active: RPMI-8226 leukemia 3.47%
inactive: SR leukemia 13.6% | OVCAR-8 ovarian 28.8% | OVCAR-5 ovarian 87.5% | OVCAR-4 ovarian 67.8% | SK-OV-3 ovarian 75.6% | IGROV1 ovarian 28.9% | OVCAR-3 ovarian 61.7% | HS 578T breast 24.2% | NCI/ADR-RES ovarian 23.2%

COc1ccc(Cc2cnc(NC(=O)c3sc4ccccc4c3Cl)s2)cc1
active: SR leukemia 9.94% | OVCAR-3 ovarian -8.48% | HS 578T breast 8.78% | NCI/ADR-RES ovarian 6.4%
inactive: RPMI-8226 leukemia 28.3% | OVCAR-8 ovarian 18.7% | OVCAR-5 ovarian 48.4% | OVCAR-4 ovarian 60.5% | SK-OV-3 ovarian 33.9% | IGROV1 ovarian 25.9%

Cc1c2cc[nH]c(=O)c2c(C)c2c1[nH]c1ccc(OC(=O)c3ccccc3)cc12
active: SR leukemia 4.29% | SK-OV-3 ovarian 8.11%
inactive: RPMI-8226 leukemia 40.2% | OVCAR-8 ovarian 28.4% | OVCAR-5 ovarian 53.1% | OVCAR-4 ovarian 62.5% | IGROV1 ovarian 30.6% | OVCAR-3 ovarian 44.3% | HS 578T breast 19.3% | NCI/ADR-RES ovarian 27.7%

CCOC(=O)Nc1nc2ccc(SCC(C)C)cc2s1
inactive: SR leukemia 12.5% | RPMI-8226 leukemia 32.3% | OVCAR-8 ovarian 49.1% | OVCAR-5 ovarian 50.2% | OVCAR-4 ovarian 95.3% | SK-OV-3 ovarian 28.6% | IGROV1 ovarian 51.1% | HS 578T breast 30.3% | NCI/ADR-RES ovarian 14.1%
active: OVCAR-3 ovarian -16.4%

O=C(CCCCCCN1CC(=O)N2[C@@H](C3CCCCC3)c3[nH]c4ccccc4c3C[C@H]2C1=O)NO
inactive: SR leukemia 11.5% | RPMI-8226 leukemia 39.5% | OVCAR-8 ovarian 54.1% | OVCAR-5 ovarian 66.6% | OVCAR-4 ovarian 84.6% | SK-OV-3 ovarian 71.5% | IGROV1 ovarian 29% | OVCAR-3 ovarian 71.1% | HS 578T breast 70.2% | NCI/ADR-RES ovarian 105%

COc1ccc(/C=C/C(=O)c2cc3c(N)c(C(=O)Nc4ccc(OC)cc4)sc3nc2C)cc1
inactive: SR leukemia 11.8% | RPMI-8226 leukemia 37.7% | OVCAR-5 ovarian 42.9% | OVCAR-4 ovarian 53.5% | SK-OV-3 ovarian 16.1% | IGROV1 ovarian 33%
active: OVCAR-8 ovarian 7.03% | OVCAR-3 ovarian 2.94% | HS 578T breast 8.09% | NCI/ADR-RES ovarian 6.34%

COc1cc(C2=NN(C(C)=O)C(c3ccc(N(C)C)cc3)C2)cc(OC)c1OC (stereo not given)
inactive: SR leukemia 83.9% | RPMI-8226 leukemia 99.1% | OVCAR-8 ovarian 95.3% | OVCAR-5 ovarian 82.3% | OVCAR-4 ovarian 96.7% | SK-OV-3 ovarian 110% | IGROV1 ovarian 76.7% | OVCAR-3 ovarian 124% | HS 578T breast 84.7% | NCI/ADR-RES ovarian 99.2%

CCCCCCNc1nc(NCCCCCC)c2[nH]c(NCCCCCC)nc2n1
active: SR leukemia -33.4% | RPMI-8226 leukemia -29.4% | OVCAR-5 ovarian -7.94% | OVCAR-4 ovarian -16%
inactive: OVCAR-8 ovarian 57.3% | SK-OV-3 ovarian 102% | IGROV1 ovarian 68.8% | OVCAR-3 ovarian 26.5% | HS 578T breast 55.7% | NCI/ADR-RES ovarian 90.3%

O=C1/C(=C/c2ccccc2)CN(C(=O)c2cccnc2)C/C1=C\c1ccccc1
inactive: OVCAR-8 ovarian 12.4% | OVCAR-5 ovarian 10.8% | OVCAR-4 ovarian 43.8% | SK-OV-3 ovarian 40.2% | HS 578T breast 21.4% | NCI/ADR-RES ovarian 18.7%
active: SR leukemia 4.69% | RPMI-8226 leukemia -19.6% | IGROV1 ovarian 2.89% | OVCAR-3 ovarian -16.2%

CC(=O)c1cc(-c2ccccc2N)n(-c2ccc3c(c2)OCO3)c1C
inactive: SR leukemia 14% | RPMI-8226 leukemia 19.8% | OVCAR-8 ovarian 18.7% | OVCAR-5 ovarian 30% | OVCAR-4 ovarian 48.3% | SK-OV-3 ovarian 33.7% | IGROV1 ovarian 22% | HS 578T breast 32.6% | NCI/ADR-RES ovarian 13.1%
active: OVCAR-3 ovarian 5.55%

CC(=O)Nc1c(Cl)cc(Cl)c2c1Cc1cc([N+](=O)[O-])ccc1-2
inactive: SR leukemia 47.9% | RPMI-8226 leukemia 87.1% | OVCAR-8 ovarian 74.8% | OVCAR-5 ovarian 108% | SK-OV-3 ovarian 87.3% | IGROV1 ovarian 91.2% | OVCAR-3 ovarian 80.5% | HS 578T breast 65.4% | NCI/ADR-RES ovarian 83.5%
active: OVCAR-4 ovarian 9.59%

CC1(C)O[C@H]2OC3CCC(=O)CC3(O)[C@H]2O1 (stereo not given in full)
inactive: SR leukemia 107% | RPMI-8226 leukemia 96% | OVCAR-8 ovarian 98.2% | OVCAR-5 ovarian 107% | OVCAR-4 ovarian 110% | SK-OV-3 ovarian 94.9% | IGROV1 ovarian 108% | OVCAR-3 ovarian 104% | HS 578T breast 97% | NCI/ADR-RES ovarian 102%

Cc1cccc(NC(=O)CSc2nc3ccc([N+](=O)[O-])cc3[nH]2)c1
inactive: SR leukemia 96.2% | RPMI-8226 leukemia 55.5% | OVCAR-8 ovarian 83.6% | OVCAR-5 ovarian 99.2% | OVCAR-4 ovarian 59.3% | SK-OV-3 ovarian 88.2% | IGROV1 ovarian 87.4% | OVCAR-3 ovarian 72.7% | HS 578T breast 83.4% | NCI/ADR-RES ovarian 74.4%

COc1ccc(-c2nnc(SCC(=O)Nc3ccc(/C(C)=N\O)cc3)n2-c2ccccc2)cc1OC
inactive: SR leukemia 95.4% | RPMI-8226 leukemia 91.6% | OVCAR-8 ovarian 42.7% | OVCAR-5 ovarian 97% | OVCAR-4 ovarian 103% | IGROV1 ovarian 70.9% | OVCAR-3 ovarian 82% | HS 578T breast 42.8% | NCI/ADR-RES ovarian 90.6%
active: SK-OV-3 ovarian 4.74%

O=C(Cn1nnc2ccccc21)N/N=C/c1ccccc1F
inactive: SR leukemia 96.8% | RPMI-8226 leukemia 101% | OVCAR-8 ovarian 95.2% | OVCAR-5 ovarian 108% | OVCAR-4 ovarian 110% | SK-OV-3 ovarian 98.2% | IGROV1 ovarian 109% | OVCAR-3 ovarian 108% | HS 578T breast 81.2% | NCI/ADR-RES ovarian 109%

N=C(N)c1ccc(-c2ccc(-c3ccc(Cl)cc3Cl)s2)cc1F
inactive: SK-OV-3 ovarian 74.9% | NCI/ADR-RES ovarian 10.1%
active: SR leukemia -6.47% | RPMI-8226 leukemia -36.4% | OVCAR-8 ovarian -35.3% | OVCAR-5 ovarian -7.4% | OVCAR-4 ovarian -24.9% | IGROV1 ovarian -88.4% | OVCAR-3 ovarian -79.3% | HS 578T breast 9.71%

CCN(CC)c1ccc(/C=C\c2cc(C)c3cc(C)ccc3n2)cc1
active: NCI/ADR-RES ovarian -4.28%
inactive: SR leukemia 34.2% | RPMI-8226 leukemia 17.3% | OVCAR-8 ovarian 34.8% | OVCAR-5 ovarian 70.9% | OVCAR-4 ovarian 50.4% | SK-OV-3 ovarian 40.1% | IGROV1 ovarian 22% | OVCAR-3 ovarian 33.4% | HS 578T breast 42.5%

COc1ccc(/C=C/C(=O)c2ccc(Nc3nc(Nc4ccc(F)cc4)nc(Nc4ccc(Cl)cc4)n3)cc2)cc1
inactive: RPMI-8226 leukemia 58.5% | OVCAR-8 ovarian 97.1% | OVCAR-5 ovarian 111% | OVCAR-4 ovarian 98% | SK-OV-3 ovarian 122% | IGROV1 ovarian 81.2% | OVCAR-3 ovarian 113% | HS 578T breast 101% | NCI/ADR-RES ovarian 92.4%
active: SR leukemia -2.35%

O[C@@H](c1cc(C(F)(F)F)nc2c(C(F)(F)F)cccc12)[C@H]1CCCCN1
inactive: RPMI-8226 leukemia 68.9% | OVCAR-8 ovarian 76.7% | OVCAR-5 ovarian 77.7% | OVCAR-4 ovarian 62.6% | SK-OV-3 ovarian 82.7% | IGROV1 ovarian 51.7% | OVCAR-3 ovarian 63.1% | HS 578T breast 58.2% | NCI/ADR-RES ovarian 61.9%
active: SR leukemia 8.64%
